# GPT2 inh = Primary qHTS assay for inhibitors of Glutamate pyruvate transaminase 2 (GPT2) | hit rate 0.25% among 100,000 | AID 1671188, 2021 | Recombinant GPT2, coupled pyruvate oxidase/HRP Amplex Red fluorescence | Potency, µM (top dose mostly 57.7 µM), inactives show at the top dose activity change, negative = inhibition, usual class: inhibitors; note: potency is the fitted concentration of half-maximal effect; nearly all actives have a fitted effect of over 60% in size
# Target sequence (Q8TD30 whole entry, looked up): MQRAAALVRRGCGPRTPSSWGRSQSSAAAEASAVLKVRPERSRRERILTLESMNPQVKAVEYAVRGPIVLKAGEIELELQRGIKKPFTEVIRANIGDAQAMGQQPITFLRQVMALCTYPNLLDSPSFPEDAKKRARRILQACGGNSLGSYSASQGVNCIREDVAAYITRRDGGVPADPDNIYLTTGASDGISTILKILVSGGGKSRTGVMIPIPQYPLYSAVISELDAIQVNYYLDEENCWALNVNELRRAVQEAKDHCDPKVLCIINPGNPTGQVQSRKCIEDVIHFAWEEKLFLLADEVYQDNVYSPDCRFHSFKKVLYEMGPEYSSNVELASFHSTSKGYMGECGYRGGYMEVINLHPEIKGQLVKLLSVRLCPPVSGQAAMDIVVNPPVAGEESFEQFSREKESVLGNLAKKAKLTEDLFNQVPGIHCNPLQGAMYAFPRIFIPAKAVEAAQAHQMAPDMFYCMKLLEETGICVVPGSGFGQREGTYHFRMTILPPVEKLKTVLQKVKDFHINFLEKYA
#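 Recombinant GPT2 (10ng/uL) with 250uM a-KG and 2mM L-alanine, 30 min at room temperature, in HEPES pH 7.5 buffer. Pyruvate detected by pyruvate oxidase/HRP/Amplex Red fluorescence after 30 min in the dark; AOA (50uM) as positive control.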
# IP6K1 inh = Primary qHTS assay for small molecule inhibitors of Inositol hexaphosphate kinase 1 (IP6K1). Inositol hexakisphosphate kinase 1 (Homo sapiens), Q92551. IP6K1 kinase, ADP-Glo luminescence, 2 h; hits give low values. activity change, % (series mostly up to about 58 µM). hit rate 0.81% among 140,000. AID 1645851, 2021; in the data active = activity change below about -25%
#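 ADP-Glo luminescence measures ADP made by human IP6K1 during a 2 h RT reaction with ATP/IP6 (mix at 1.3 mM/130 uM); top library doses 57.5 and 19.1 uM final.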
# IP6K1 conf = Confirmatory qHTS assay for small molecule inhibitors of Inositol hexaphosphate kinase 1 (IP6K1); shares compounds with IP6K1 inh; AID 1645852, 2021; hit rate 13% among 1,200; Potency, µM (top dose mostly 49 µM), for the others: at the top dose activity change, negative = inhibition, usual class: inhibitors; recombinant IP6K1 kinase, ADP-Glo luminescence, 2 h; note: potency is the fitted concentration of half-maximal effect; nearly all actives have a fitted effect of over 65% in size
# * hit, by the source's call; i = inactive; ? = inconclusive; / = no result shown; [ ] = another dose, or the depositor's remark. Sampled rows, rich in hits. Any-hit rate of the full collection: about 0.82%. Unless noted, calls come from the whole dose curve; as a rule, active = well fitted curve in the direction sought with a large enough effect; inconclusive = small, poorly fitted or top-dose-only effect, or another doubt; inactive = no such curve, though single readings can be large; an effect the other way counts as inactive or inconclusive. % is set by controls: 0 for no effect and ±100 for the full control effect.
SMILES,GPT2 inh,IP6K1 inh,IP6K1 conf
Cc1nc(N=Nc2ccc(S(=O)(=O)O)cc2S(=O)(=O)O)c(COP(=O)(O)O)c(C=O)c1O,2%,/,/
COc1ccc(OC(=O)c2nc(SCc3ccc(F)cc3)ncc2Cl)cc1,/,-19,/
COc1cc(F)c(F)c(Nc2ccc(I)cc2F)c1NS(=O)(=O)C1(C[C@H](O)CO)CC1,i,-6,-15%
OCCn1cc(-c2cnc3nnn(Cc4ccc5ncccc5c4)c3n2)cn1,?,-12,-12%
CCc1nn(CC(=O)N2CCN(c3cccc(C)c3C)CC2)c(=O)c2cc3sccc3n12,/,-29*,-15%
CCOc1ccc(-n2cc(-c3ccccc3)c3c(NC4CCCCC4)ncnc32)cc1,/,6,/
O=C(Cc1c[nH]c2ccccc12)N1CCc2c(nc(-c3ccc(F)cc3)[nH]c2=O)C1,-2%,57,/
O=C(Nc1ccccc1C(F)(F)F)n1ncc2cc(Cl)ccc21,/,-8,/
Cc1cc(C)c2oc(-c3ccc(C)c(NC(=O)/C=C/c4ccco4)c3)nc2c1,/,-36*,?
COC(=O)C1=C(C)N=C2SC=C(CC(=O)N3CCCC3)N2C1c1cc(OC)ccc1OC (configuration not stated),5%,8,/
CCCN(CCC)CCCNC(=O)Cn1cnc2sc(C)c(S(=O)(=O)N3CCCCC3)c2c1=O,/,-27*,-6%
O=C(NC1CC1)C1CN(Cc2ccccc2)C(=O)N1 (configuration not stated),1%[88.5 µM],3,/
CC(C)(C)c1nc2c3cc[nH]c(=O)c3c3cc(F)ccc3c2[nH]1,2%,/,-28%
COc1ccc(-c2cnc3[nH]cc(CC(N)=O)c3c2)cc1OC,-1%[88.5 µM],-31*,?
COc1ncccc1-c1cnc2[nH]cc(CC(=O)NC(C)C)c2c1,4%[88.5 µM],8,/
COc1ccc(C(=O)Nc2ccc(-c3noc([C@@H]4CCCN4CC4CCCCC4)n3)cn2)cc1,i,-3,/
COc1ccnc(-c2nnc3ccc(N(C)c4ccccc4)nn23)c1,1%[88.5 µM],-39*,?
COc1cc(C(=O)Nc2ccc3nn(-c4ccc(F)cc4)nc3c2)cc(OC)c1OC,/,-6,/
CNC(=O)c1cc(C2CC2)nc2c1c(C1CCCN1[S+](=O)([O-])c1c(C)noc1C)nn2C (configuration not stated),/,-9,/
CCOC(=O)c1ccc(NC(=O)CSc2nc3cc4ccccc4cc3[nH]2)cc1,/,-26*,15%
Cc1cccc(-c2nnc(SCC(=O)N3CCCCC3)o2)c1,/,-5,/
Cc1cc(CNC(=O)c2cc(-c3ccc(N4CCOCC4)cc3)cc3c2OCCN3C)no1,3%,-21,/
CN(C)C/C=C/C(=O)Nc1cccc(C(=O)Nc2ccc(Nc3nccc(-c4cccnc4)n3)cc2)c1,?,-29*,?
O=C(NCCc1nc(-c2ccccc2)cs1)c1ccc2nccn2c1,i,-41*,?
COc1ccc(Oc2ncnc3c2oc2ccccc23)cc1,/,18,/
SMILES,GPT2 inh,IP6K1 inh,IP6K1 conf
O=C(C1CC1)N1CCCC(C(=O)N2CCCC(c3nc4ccncc4[nH]3)C2)C1 (configuration not stated),i,-3,/
COc1ccc2nc3n(c2c1)[C@@H](CNC(=O)c1ccc(F)cc1)COC3,-23%[88.5 µM],-26*,?
CC1=C[C@@H](CNC(=O)c2cnccn2)[C@H](C(C)C)C[C@H]1CC(=O)NCCN1CCOCC1,3%,11,/
COc1cccc(N2CCN(C(=O)c3cc(NC(=O)C(C)C)cc4nc(C)ccc34)CC2)c1,i,13,/
O=C(NC1CCN(c2ccc3nnc(C4CC4)n3n2)CC1)c1ccc(F)cc1,/,-2,/
CC(C)CNC(=O)c1csc(-c2cccc(OC(C)C)c2)n1,i,4,/
O=C(Nc1ccccc1-c1cn2c(CN3CCNCC3)csc2n1)c1cnc2ccccc2n1,?,-29*,?
CCc1ccc(C(=O)N2CCC3(CC2)N(c2ccccc2)C(=O)CS3(=O)=O)cc1,?,-2,/
CCc1ccccc1N(CC)C(=O)c1cc2c(s1)-c1ccccc1OC2,/,-13,/
O=C1N(Cc2ccc(F)cc2)C[C@H]2CN(Cc3ccccn3)CCN12,-8%[88.5 µM],-32*,?
C=CCN1CC2(CCC1=O)CCN(C(=O)[C@H](N)c1ccccc1)CC2,-19%,12,/
Cc1nc2cc(-c3cccc(F)c3)nn2c(C)c1CCC(=O)NC(C)c1ccccc1 (configuration not stated),/,-25*,1%
COC(=O)c1ccccc1NC(=O)c1sc2nc(C)cc(C)c2c1NC(=O)c1ccccc1OC,/,-30*,8%
C=CCNC(=O)N1CC[C@H]2CC(=O)N(CCN3CCNC3=O)CC[C@H]2C1,-7%[88.5 µM],3,/
NC(=O)c1cc(S(=O)(=O)NCC2CCC(C(=O)Nc3ccc(Cl)cc3)CC2)cs1 (configuration not stated),/,1,/
O=C(CSc1ccccn1)N[C@@H]1CCOC[C@H]1OCc1cscn1,3%[11.5 µM],10,/
COc1ccc(-c2nnc(C3CCN(C(=O)c4ccccc4F)CC3)o2)cc1,/,-29*,?
Brc1ccc2nc(SCCOc3ccccc3)[nH]c2c1,/,-32*,?
COCCNC(=O)Cc1c[nH]c2ncc(-c3ccc(OC)cc3)cc12,?,5,/
Cc1cc(C)c(CNC(=O)c2nc(-c3cccc(F)c3)cc3c2ccn3C(C)C)c(=O)[nH]1,1%[88.5 µM],14,/
COCCc1noc([C@@H]2CC(F)(F)CN2C(=O)c2ccc(C)cn2)n1,-11%,-5,/
CCCn1c(SCC(O)c2cccc(OC)c2)nc2ccccc21 (configuration not stated),/,-9,/
CC[C@H](C)[C@H](N)C(=O)N1CCC2(CCC(=O)N(Cc3ccccc3)C2)CC1,3%[11.5 µM],-39*,-6%
COc1ccc(C)cc1Nc1nc(-c2cccc(Cl)c2)c2c(n1)-c1ccccc1OC2,/,-14,/
Cc1ccccc1OC(=O)c1nc(SCc2ccccc2F)ncc1Cl,/,-13,/
SMILES,GPT2 inh,IP6K1 inh,IP6K1 conf
O=C(C1CCOCC1)N1CC(CNc2ccccc2)C2(C1)CN(c1ccccc1)C2 (configuration not stated),i,6,/
CCOC(=O)c1ccc(NC(=O)CC2C(=O)N(c3ccc(F)cc3)C(=O)N2Cc2ccc(C)cc2)cc1 (configuration not stated),/,-29*,?
C[S+](=O)([O-])c1ccc(-c2cc(C(=O)N3CCCCC3)nn3cccc23)cc1,1%,-1,/
Cc1ccc(-n2ncc(C(=O)Nc3ccc4c(c3)OCCO4)c2C2CCN(C(=O)OC(C)(C)C)CC2)cc1,/,-26*,11%
O=C(c1ccc(=O)[nH]c1)N1C[C@@H](COCC2CC2)[C@H](c2ccncc2)C1,-15%,-9,/
COc1ccccc1-n1c(=O)c(C(=O)N2CCC(Cc3ccccc3)CC2)nc2cccnc21,i,-4,/
Cc1ccccc1Cn1cc(CCC(=O)NCc2cccc(Br)c2)c2ccccc21,/,-29*,10%
O=C(c1ccc(F)c(Cl)c1)N1CC(CO)C2(CCNCC2)C1 (configuration not stated),4%,11,/
Cc1ccoc1C(=O)N1C[C@@H](CO)[C@H](c2nc(C3CC3)no2)C1,i,-6,/

# Screens (PubChem BioAssay)
